According to PubChem BioAssay AID1159580 (chemical genetic matrix, 2015):
Several values for one entry are separate records, joined by “and”; a condition that tells them apart may be missing. Equal entries are not always repeated. The whole screen tested about 5,500 compounds, of which about 2,000 (36%) were called active. Roughly 18% stayed inconclusive and do not appear here. Cut-off read from the data, not from the text of the source: active = normalized growth mostly below about 0.91 (no sharp cut-off); inconclusive = no clear call, values can overlap the other calls; inactive = mostly above about 0.92. Some of the results follow.

Assay: chemical genetic growth profiling, strain panel (AID 1159580);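 note: tested at 20 µM; growth read once vehicle control cultures reached saturation at 30 °C; 1 = growth at the plate median or of vehicle wells; lower values mean less growth of the strain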
Settings: S. cerevisiae deletion strains, growth OD

Measured: normalized growth

CC(CCc1ccccc1)NCC(O)c1ccc(O)c(C(N)=O)c1 (stereo not given)
inactive: locus YAL013W, strain DEP1, stronger effect = lower value 1 | locus YAL021C, strain ccr4, stronger effect = lower value 1 | locus YAL026C, strain drs2, stronger effect = lower value 1.01 | locus YAL030W, strain snc1, stronger effect = lower value 0.997 | locus YAL040C, strain CLN3, stronger effect = lower value 1.01 | locus YBL061C, strain skt5, stronger effect = lower value 1.01 | locus YBR009C, strain hhf1, stronger effect = lower value 1 | locus YBR021W, strain FUR4, stronger effect = lower value 1.01 | locus YBR023C, strain chs3, stronger effect = lower value 1.01 | locus YBR171W, strain sec66, stronger effect = lower value 1.01 | locus YBR229C, strain ROT2, stronger effect = lower value 1 | locus YBR231C, strain swc5, stronger effect = lower value 1.01 | locus YBR279W, strain paf1, stronger effect = lower value 1 | locus YCL011C, strain gbp2, stronger effect = lower value 1.01 | locus YCL016C, strain dcc1, stronger effect = lower value 1.01 | locus YCL029C, strain bik1, stronger effect = lower value 1.01 | locus YCL061C, strain MRC1 (second series), stronger effect = lower value 1.01 | locus YCL061C, strain MRC1, stronger effect = lower value 0.997 | locus YCL069W, strain vba3, stronger effect = lower value 1 | locus YCR088W, strain abp1, stronger effect = lower value 1.01 | locus YDL005C, strain med2, stronger effect = lower value 1.01 | locus YDL035C, strain GPR1, stronger effect = lower value 1.01 | locus YDL040C, strain nat1, stronger effect = lower value 1.01 | locus YDL074C, strain BRE1, stronger effect = lower value 0.977 | locus YDL101C, strain DUN1, stronger effect = lower value 1 | locus YDL134C, strain PPH21, stronger effect = lower value 1.02 | locus YDL185W, strain tfp1, stronger effect = lower value 1.01 | locus YDL192W, strain arf1, stronger effect = lower value 1.01 | locus YDR001C, strain nth1, stronger effect = lower value 1.01 | locus YDR069C, strain doa4, stronger effect = lower value 1.01 | locus YDR101C, strain arx1, stronger effect = lower value 0.999 | locus YDR137W, strain rgp1, stronger effect = lower value 1.01 | locus YDR150W, strain NUM1, stronger effect = lower value 1 | locus YDR159W, strain sac3, stronger effect = lower value 1.01 | locus YDR162C, strain NBP2, stronger effect = lower value 1.02 | locus YDR195W, strain ref2 1.01 | locus YDR297W, strain sur2, stronger effect = lower value 1.01 | locus YDR318W, strain mcm21, stronger effect = lower value 1.02 | locus YDR334W, strain swr1, stronger effect = lower value 0.99 | locus YDR335W, strain msn5, stronger effect = lower value 1 | locus YDR363W, strain ESC2, stronger effect = lower value 1 | locus YDR388W, stronger effect = lower value 1.02 | locus YDR392W, strain spt3, stronger effect = lower value 1 | locus YDR502C, strain sam2, stronger effect = lower value 1.01 | locus YEL003W, strain gim4, stronger effect = lower value 0.999 | locus YEL037C, strain rad23, stronger effect = lower value 1 | locus YEL061C, strain CIN8 (second series), stronger effect = lower value 1.01 | locus YEL061C, strain CIN8, stronger effect = lower value 0.997 | locus YER002W, strain NOP16, stronger effect = lower value 1.03 | locus YER015W, strain faa2, stronger effect = lower value 0.997 | locus YER016W, strain bim1, stronger effect = lower value 1 | locus YER110C, stronger effect = lower value 1.02 | locus YER111C, strain swi4, stronger effect = lower value 1.01 | locus YER155C, strain BEM2 (second series), stronger effect = lower value 1.01 | locus YER155C, strain BEM2, stronger effect = lower value 1 | locus YER167W, strain BCK2, stronger effect = lower value 1.02 | locus YFR010W, strain ubp6, stronger effect = lower value 1 | locus YGL078C, strain dbp3, stronger effect = lower value 1.01 | locus YGL086W, strain mad1, stronger effect = lower value 1.01 | locus YGL167C, strain pmr1, stronger effect = lower value 1 | locus YGL173C, strain kem1, stronger effect = lower value 1.01 | locus YGL227W, strain vid30, stronger effect = lower value 1.02 | locus YGL240W, strain doc1, stronger effect = lower value 1 | locus YGL248W, strain PDE1, stronger effect = lower value 0.992 | locus YGL253W, strain hxk2, stronger effect = lower value 1 | locus YGR078C, strain PAC10, stronger effect = lower value 0.985 | locus YGR135W, strain pre9, stronger effect = lower value 1.05 | locus YGR252W, strain gcn5, stronger effect = lower value 0.996 | locus YHR013C, strain ard1, stronger effect = lower value 1 | locus YHR027C, strain rpn1, stronger effect = lower value 1 | locus YHR030C, strain SLT2, stronger effect = lower value 1 and 1.02 | locus YHR079C, strain IRE1 (second series), stronger effect = lower value 1.02 | locus YHR079C, strain IRE1, stronger effect = lower value 1.04 | locus YHR094C, strain hxt1, stronger effect = lower value 1.02 | locus YHR129C, strain ARP1, stronger effect = lower value 1.01 | locus YHR142W, strain chs7, stronger effect = lower value 1.02 | locus YHR200W, strain rpn10, stronger effect = lower value 1.01 | locus YIL066C, strain RNR3, stronger effect = lower value 0.995 | locus YIL073C, strain SPO22, stronger effect = lower value 1.1 | locus YIL125W, strain kgd1, stronger effect = lower value 1.01 | locus YIR030C, strain dcg1, stronger effect = lower value 1.03 | locus YJL092W, strain hpr5, stronger effect = lower value 1.01 | locus YJL095W, strain BCK1 (second series), stronger effect = lower value 1.01 | locus YJL095W, strain BCK1, stronger effect = lower value 0.981 and 1.05 | locus YJL115W, strain asf1, stronger effect = lower value 1 | locus YJL129C, strain trk1, stronger effect = lower value 1 | locus YJL134W, strain LCB3, stronger effect = lower value 1 | locus YJL154C, strain vps35, stronger effect = lower value 1 | locus YJL164C, strain tpk1, stronger effect = lower value 0.996 | locus YJL166W, strain qcr8, stronger effect = lower value 1 | locus YJL168C, strain set2, stronger effect = lower value 1.01 | locus YJL187C, strain SWE1 (second series), stronger effect = lower value 0.983 | locus YJL187C, strain SWE1, stronger effect = lower value 1.01 | locus YJR043C, strain POL32, stronger effect = lower value 0.986 | locus YJR066W, strain TOR1, stronger effect = lower value 0.977
